The list is not random: actives were taken first. Their share in the collection is about 4.9%.
SKKanGAS inh: inhibitors of SKKanGAS S. pyogenes growth in kanamycin (SK-promoter or general growth effect); BacTiter-Glo, 6 h; inhibition, % at 7.5 µM; 1.3% of 300,000 active;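 active = mean replicate score, as percent of positive control median, at least 50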;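 also: strain carries kanamycin resistance gene driven by streptokinase promoter and grows in 40 µg/ml kanamycin; loss of luminescence reflects streptokinase promoter inhibition or plain growth inhibition; 0% = median of DMSO wells and 100% = positive control at its reference dose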
NLRP3 yeast inh: NALP3 inhibition in yeast; Yeast reconstituted NLRP3/ASC/caspase-1, beta-gal luminescence, 24 h; 0.39% of 330,000 active; inhibition, % at 10 µM;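 active = inhibition of 50% or more; inactive = inhibition below 50%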;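 also: plate controls were induced DMSO wells for no effect and uninduced yeast grown without galactose for full effect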
TIM10 inh: inhibits growth of TIM10 yeast strain; S. cerevisiae TIM10 strain growth, BacTiter-Glo luminescence, 24 h; inhibition, % at 10 µM; 1.4% of 330,000 active;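 active = inhibition of 40% or more at the single tested concentration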;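 also: wild-type TIM10 isogenic control strain grown at permissive 25 °C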
tim10-1 inh: tim10-1 yeast growth inhibition | S. cerevisiae tim10-1 ts strain growth, BacTiter-Glo, 24 h | inhibition, % at 20 µM | 2.2% of 330,000 active;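 active = inhibition of at least 40%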;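 also: mutant grown at 25 °C; 0% = DMSO wells with yeast and 100% = wells holding no yeast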
NALP1 yeast inh: NALP1 inhibition; AID 2071; 0.61% of 280,000 active; inhibition, % at 10 µM; S. cerevisiae NALP1/ASC/caspase-1 growth, X-gal OD620, 72 h; in the data active = inhibition mostly above about 24%, no sharp cut-off; inactive = mostly below about 32%
tim23-1 inh: tim23-1 yeast growth inhibition; S. cerevisiae tim23-1 growth, BacTiter-Glo luminescence, 24 h; inhibition, % at 20 µM; 1.3% of 330,000 active;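 active = growth inhibition of the mutant yeast at or above 50%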;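 also: temperature-sensitive mutant grown at 25 °C; plate controls were DMSO-treated mutant yeast for no effect and medium wells lacking yeast for full effect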
tim10-1 confirm: confirmation of tim10-1 mutant yeast growth inhibitors; S. cerevisiae tim10-1 ts strain growth, BacTiter-Glo, 24 h; inhibition, % at 20 µM; 56% of 7,400 active; shares compounds with tim10-1 inh; AID 463213;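 active = inhibition of yeast growth at or above a set limit in either of two repeat tests at 20 µM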;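 also: tim10-1 mutant grown at permissive 25 °C to find synthetic lethal compounds; 0% = DMSO yeast wells and 100% = medium wells without yeast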
tim10 confirm: confirmation of TIM10 yeast growth inhibitors | shares compounds with TIM10 inh | 63% of 4,600 active | inhibition, % at 10 µM | S. cerevisiae tim10 strain growth, BacTiter-Glo luminescence, 24 h;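 active = inhibition of yeast growth at or above a set limit in either of two replicates at 10 µM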;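 also: this counterscreen used the strain with wild-type TIM10; 0% = yeast with DMSO and 100% = medium wells lacking yeast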
tim23-1 confirm: confirmation of tim23-1 mutant yeast growth inhibitors. inhibition, % at 20 µM. S. cerevisiae tim23-1 growth, BacTiter-Glo luminescence, 24 h. shares compounds with tim23-1 inh. 83% of 4,400 active;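 active = inhibition above about 39% in either of two replicate wells at 20 µM, limit read from the data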;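 also: temperature-sensitive tim23-1 mutant grown at 25 °C; 0% = DMSO wells with yeast and 100% = medium wells without yeast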
An asterisk follows results filed as active; x = no result given.

SMILES | SKKanGAS inh | NLRP3 yeast inh | TIM10 inh | tim10-1 inh | NALP1 yeast inh | tim23-1 inh | tim10-1 confirm | tim10 confirm | tim23-1 confirm
Cc1c(C)n(Cc2ccccc2)c2ncnc(Cl)c12 | 24 | 16 | 3 | 34 | 16 | 43 | x | x | x
O=S(=O)(c1cccc(-c2nc3ccccc3s2)c1)N1CCOCC1 | 1 | -40 | 43* | 41* | 2 | 53* | 40* | 30* | 40*
O=C(NC1CCCCCC1)c1ccc([N+](=O)[O-])s1 | x | 27 | 29 | 57* | x | 63* | 50* | x | 48*
O=S(=O)(c1ccc2nc(N3CCN(c4ccc(F)cc4)CC3)ccc2c1)N1CCCCC1 | 7 | 2 | 2 | 0 | 5 | 0 | x | x | x
O=C(/C(=C/c1ccccc1)n1cncn1)c1ccc(Cl)cc1Cl | -6 | 32 | 82* | 80* | 43* | 92* | 82* | -4 | 91*
CCC(=O)Nc1nnc(-c2ccccn2)o1 | -1 | 2 | 7 | 5 | 19 | 4 | x | x | x
O=C(Cc1nnc(NC(=O)c2ccccc2)s1)N/N=C/c1cccc(O)c1 | 7 | 25 | 2 | 15 | 14 | -2 | x | x | x
N/C(=N\OC(=O)c1cccc2ccccc12)c1ccc(Br)cc1 | -4 | 21 | 69* | 67* | 6 | 63* | 61* | 69* | 68*
COc1ccc(S(=O)(=O)CC(=O)c2cc3cc(Br)ccc3oc2=O)cc1 | 3 | 2 | 30 | 62* | 3 | 72* | 50* | x | 85*
O=C(Nc1ccc(F)cc1F)c1cccc(C(=O)Nc2ccc(F)cc2F)n1 | -2 | 11 | -9 | -7 | 21 | -9 | x | x | x
Cc1ccc(/C(N)=N/OC(=O)c2ccc(Cl)cc2Cl)cc1 | 8 | 13 | 88* | 47* | 50 | 80* | 25 | -1 | 44*
Cc1ccc(C(=O)C2=C(O)C(=O)N(CC3CCCO3)C2c2ccccc2F)o1 (configuration not stated) | -2 | 14 | -7 | -23 | 6 | -14 | x | x | x
Cc1ccc(Cl)cc1NC1=C/C(=N\S(=O)(=O)c2cccs2)c2ccccc2C1=O | 95* | 16 | 74* | 71* | 5 | 52* | 66* | 69* | 65*
O=C(/C(=C\c1ccccc1)c1nc2ccccc2[nH]1)c1ccc(Cl)cc1 | 14 | 41 | 40 | 43* | 20 | 51* | 34* | x | 62*
Cc1nn2c(N3CCOCC3)c3c(nc2c1-c1ccccc1)CCCC3 | 0 | -4 | 22 | 26 | 22 | 36 | x | x | x
CCN(C1CCS(=O)(=O)C1)S(=O)(=O)c1ccc(Cl)s1 (configuration not stated) | x | 10 | -1 | 4 | x | 19 | x | x | x
COc1cc(O)c2c(=O)c3c(OC)c(O)ccc3oc2c1 | -7 | 17 | 42* | 67* | 23 | 56* | 57* | 51* | 66*
Cc1cccc(OCC(=O)N(C)c2c(N)n(Cc3ccccc3)c(=O)[nH]c2=O)c1C | x | -4 | 8 | 18 | x | 25 | x | x | x
CCC1=C(c2cc(OC)c(OC)c(OC)c2)C2(CCCC2)C(=O)O1 | 3 | 8 | -2 | 21 | -3 | 9 | x | x | x
CCN(CC(=O)Nc1cc(Cl)ccc1OC)CC(=O)NC1CCS(=O)(=O)C1 (configuration not stated) | -4 | -2 | -7 | 2 | x | 2 | x | x | x
Cc1ccccc1-c1cc(C(=O)Nc2sc(C)c(C)c2C(N)=O)c2ccccc2n1 | 47 | 24 | 31 | 42* | 4 | 54* | 31* | x | 42*
CCC(C)(CCNC(=O)Cc1ccccc1)c1ccccc1OC (configuration not stated) | 8 | -3 | 11 | 30 | 13 | 36 | x | x | x
COc1ccc(OCC(=O)Nc2ccc(N3CCOCC3)c(Cl)c2)cc1 | 6 | 13 | 11 | 17 | 3 | 26 | x | x | x
CC1=CC(C)(C)N2C(=O)C(=O)c3cc(OC(=O)c4ccco4)cc1c32 | -9 | 8 | 34 | 51* | -7 | 68* | 36* | x | 1
